Source: PubChem BioAssay (Tox21)
Inconclusive results are not listed. Activity calls are given as the source filed them. Unless noted, calls come from the whole dose curve; as a rule, active = well fitted curve in the direction sought with a large enough effect in the repeat runs; inconclusive = weak or mixed curves; inactive = no such curve, though single readings can be large; an effect the other way counts as inactive or inconclusive.

Tests used:
[1] = molecular target: Thyrotropin receptor (Homo sapiens) (UniProt P16473); assay: qHTS assay to identify small molecule antagonists of the thyroid stimulating hormone receptor (TSHR) signaling pathway (AID 1259385; calls by dose curve; note: nearly all actives have a fitted effect of over 20% in size)
Summary of the method: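 Antagonist mode: compound-treated TSHR-expressing HEK293 cells were stimulated with 1.5 ng/mL TSH (final) in presence of Ro20-1724 for 30 min at RT. HTRF cAMP detection after 1 h; each compound tested at 15 concentrations, triplicate.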

[2] = qHTS assay to identify small molecule agonists of the estrogen receptor alpha (ER-alpha) signaling pathway in the presence of an antagonist - cell viability counter screen (AID 1259386);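 note: series mostly up to about 92 µM; cells exposed to compounds for 22 h at 37 °C before the viability read; nearly all actives have a fitted effect of over 30% in size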
Summary of the method: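 Cytotoxicity was measured in parallel with the ERE-luciferase agonist screen, in the same wells. The cells were VM7Luc4E2, which endogenously express ER-alpha, and treatment was with compounds plus 10.0nM ICI-182,780 for 22hr.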

[3] = molecular target: Progesterone receptor (Homo sapiens) (UniProt P06401); assay: qHTS assay to identify small molecule agonists of the progesterone receptor (PR) signaling pathway (AID 1346784; calls by dose curve; note: nearly all actives have a fitted effect of over 30% in size)
Summary of the method: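 PR-UAS-bla HEK 293T cells carrying a UAS-driven beta-lactamase reporter were seeded in medium with 2% charcoal-stripped FBS, preincubated 6 hr at 37C, then exposed to compounds in DMSO for 16 hr; agonism was read by LiveBLAzer B/G FRET fluorescence.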

[4] = molecular target: Progesterone receptor (Homo sapiens) (UniProt P06401); assay: qHTS assay to identify small molecule antagonists of the progesterone receptor (PR) signaling pathway (AID 1346795; active = well fitted inhibition curve with a large enough effect in the signal ratio in the repeat runs, not every such curve was filed as active; the % refers to the signal ratio)
Summary of the method: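 PR-UAS-bla HEK293T cells carrying a UAS-driven beta-lactamase reporter were plated in medium with 2% charcoal-stripped FBS and rested 6 hr at 37C. Compounds were added with 1 nM R5020 (final) for 16 hr, then FRET substrate loaded 2 hr at room temperature.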

[5] = qHTS assay to identify small molecule antagonists of the progesterone receptor (PR) signaling pathway - cell viability counter screen (AID 1346798); note: series mostly up to about 92 µM; nearly all actives have a fitted effect of over 50% in size
Summary of the method: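 PR-UAS-bla HEK293T cells in medium with 2% charcoal-stripped FBS were treated with compounds plus R5020 for 16 hr at 37C. Cell viability was then read by CellTiter-Glo luminescence after 30 min at room temperature in the same wells.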

[6] = qHTS assay to identify small molecule agonists of the progesterone receptor (PR) signaling pathway - cell viability counter screen (AID 1346799; calls by dose curve; note: nearly all actives have a fitted effect of over 45% in size)
Summary of the method: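 PR-UAS-bla HEK293T cells, 3,000 per well in medium with 2% charcoal-stripped FBS, were preincubated 6 hr at 37C, then exposed to compounds for 16 hr; viability was read as CellTiter-Glo luminescence after 30 min at room temperature.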

[7] = qHTS assay to identify small molecule antagonists of the TGF-beta/Smad signaling pathway - cell viability counter screen (AID 1346824); note: nearly all actives have a fitted effect of over 50% in size
Summary of the method: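 Cytotoxicity counter-screen run in the same wells as the beta-lactamase Smad reporter read: CellTiter-Glo luminescence after 30 min at room temperature. HEK 293T SBE-bla cells had 5 hr compound exposure at 37 C with TGF-beta1 (0.25 ng/mL stock).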

[8] = qHTS assay to identify small molecule agonists of the TGF-beta/Smad signaling pathway - cell viability counter screen (AID 1346829); note: top concentration of the series differs between compounds; nearly all actives have a fitted effect of over 45% in size
Summary of the method: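 Here the cytotoxicity of library compounds is measured in SBE-bla HEK 293T cells treated for 5 hr, using CellTiter-Glo added to wells already read for the beta-lactamase reporter.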

[9] = qHTS assay to identify small molecule agonists of the TGF-beta/Smad signaling pathway (AID 1346859; active = well fitted activation curve with a large enough effect in the signal ratio in the repeat runs, not every such curve was filed as active; the % refers to the signal ratio; note: series mostly up to about 77 µM)
Summary of the method: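 HEK 293T cells stably carrying a beta-lactamase reporter driven by the Smad binding element were seeded overnight, exposed to DMSO-dissolved compounds for 5 hr at 37 C, 5% CO2, then loaded with FRET substrate for 2 hr at room temperature.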

[10] = molecular target: Thyrotropin-releasing hormone receptor (Homo sapiens) (UniProt P34981); assay: qHTS assay to identify small molecule antagonists of the thyrotropin-releasing hormone receptor (TRHR) signaling pathway (AID 1346877; active = well fitted inhibition curve with a large enough effect in the repeat runs, not every such curve was filed as active; note: series mostly up to about 51 µM)
Summary of the method: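 Antagonism is measured as suppression of the calcium response to 1 nM TRH in TRHR-HEK293 cells that have been dye-loaded for 2 h at 37 °C after overnight plating. Each compound is tested at 15 concentrations in triplicate.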

[11] = molecular target: Thyrotropin-releasing hormone receptor (Homo sapiens) (UniProt P34981); assay: qHTS assay to identify small molecule agonists of the thyrotropin-releasing hormone receptor (TRHR) signaling pathway (AID 1346891; calls by dose curve; note: series mostly up to about 58 µM)
Summary of the method: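 TRHR-expressing HEK293 cells were plated 18 h at 37 °C/5% CO2, loaded with calcium dye 2 h at 37 °C, then given compound in DMSO; fluorescence was read kinetically for 3 min at 1 s intervals.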

[12] = Human pregnane X receptor (PXR) small molecule agonists, qHTS cell viability counter screen (AID 1346977); note: nearly all actives have a fitted effect of over 50% in size
Summary of the method: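 PXR-Luc HepG2 cells in medium with 5% charcoal-stripped FBS were pre-incubated 5hr, then exposed to compounds for 24hr at 37C. Viability was read in the same wells by CellTiter-Fluor fluorescence, reagent added after 23hr with a 1hr incubation.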

[13] = Caspase-3/7 induction in HepG2 cells by small molecules, qHTS assay (AID 1346978); note: nearly all actives have a fitted effect of over 15% in size
Summary of the method: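 Caspase-3/7 induction was measured by Caspase-Glo 3/7 luminescence (30 min, room temperature) after a 17 hr compound exposure of wild-type HepG2 cells seeded at 2,000 per well and pre-incubated 5 hr.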

[14] = Caspase-3/7 induction in CHO-K1 cells by small molecules, qHTS cell viability counter screen (AID 1346979); note: nearly all actives have a fitted effect of over 35% in size
Summary of the method: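 Wild-type CHO-K1 cells were seeded at 1,500 per well, rested 5hr at 37 C, then exposed to compounds in DMSO. After 16hr, CellTiter-Fluor reagent was added and fluorescence read 1hr later as the viability measure.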

[15] = Caspase-3/7 induction in CHO-K1 cells by small molecules, qHTS assay (AID 1346980); note: nearly all actives have a fitted effect of over 15% in size
Summary of the method: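 Luminescent Caspase-Glo 3/7 read (30min, room temperature) quantified apoptosis induction. Cells were wild-type CHO-K1, treated with compound for 17hr at 37 C and 5% CO2.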

[16] = molecular target: Nuclear receptor subfamily 1 group I member 2 (Homo sapiens) (UniProt O75469); assay: Human pregnane X receptor (PXR) small molecule agonists, qHTS assay (AID 1346982); note: nearly all actives have a fitted effect of over 35% in size
Summary of the method: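 Cells: HepG2 stably carrying PXR-Luc. Medium held 5% charcoal-stripped FBS. Compounds in DMSO added after 5 hr plating, incubated 24 hr, then luminescence quantified with ONE-Glo.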

[17] = Caspase-3/7 induction in HepG2 cells by small molecules, qHTS cell viability counter screen (AID 1346981); note: series mostly up to about 92 µM; nearly all actives have a fitted effect of over 30% in size
Summary of the method: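 Cell viability is measured as a cytotoxicity counter screen alongside the Caspase-Glo 3/7 readout in identical wells. Wild-type HepG2 cells are treated with test compounds for 16 hr at 37 C before CellTiter-Fluor addition and a 1-hr incubation.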

[18] = molecular target: Nuclear receptor subfamily 1 group I member 2 (Rattus norvegicus) (UniProt Q9R1A7); assay: Rat pregnane X receptor (rPXR) activation by small molecules, qHTS assay (AID 1346983); details: rPXR luciferase reporter cells, One-Glo luminescence, 24 h; hits give high values; note: nearly all actives have a fitted effect of over 20% in size
Summary of the method: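 Luminescent readout (One-Glo luciferase, 30 min room temperature) followed 24 hr compound treatment at 37 C of rPXR cells plated 2,000 per well and preincubated 5hr; qHTS format with compounds delivered in DMSO.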

[19] = molecular target: Nuclear receptor subfamily 1 group I member 2 (Homo sapiens) (UniProt O75469); assay: Human pregnane X receptor (PXR) activation by small molecules, qHTS assay (AID 1346985); note: nearly all actives have a fitted effect of over 40% in size
Summary of the method: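 DPX-2 cells (HepG2 co-transfected with a PXR response element and a CYP3A4-promoter luciferase construct) were seeded at 2,000 per well, rested 5 hr at 37C, then exposed to DMSO-dissolved compounds for 24 hr. Activation was read as luciferase luminescence.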
% is set by controls: 0 for no effect and ±100 for the full control effect.

Chain of Nuclear receptor subfamily 1 group I member 2 (Homo sapiens) (O75469 whole entry, looked up): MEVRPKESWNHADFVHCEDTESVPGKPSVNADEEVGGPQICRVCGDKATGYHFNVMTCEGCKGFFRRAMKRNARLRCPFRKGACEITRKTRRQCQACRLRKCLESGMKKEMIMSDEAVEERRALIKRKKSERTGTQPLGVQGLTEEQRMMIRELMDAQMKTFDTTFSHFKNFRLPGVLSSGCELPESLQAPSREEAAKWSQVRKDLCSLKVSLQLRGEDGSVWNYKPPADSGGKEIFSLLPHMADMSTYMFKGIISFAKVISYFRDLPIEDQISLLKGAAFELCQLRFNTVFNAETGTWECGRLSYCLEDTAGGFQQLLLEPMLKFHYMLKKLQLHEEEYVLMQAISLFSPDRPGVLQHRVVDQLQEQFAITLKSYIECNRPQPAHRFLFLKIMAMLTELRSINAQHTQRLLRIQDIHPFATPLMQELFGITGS
Chain of Thyrotropin receptor (Homo sapiens) (P16473 whole entry, looked up): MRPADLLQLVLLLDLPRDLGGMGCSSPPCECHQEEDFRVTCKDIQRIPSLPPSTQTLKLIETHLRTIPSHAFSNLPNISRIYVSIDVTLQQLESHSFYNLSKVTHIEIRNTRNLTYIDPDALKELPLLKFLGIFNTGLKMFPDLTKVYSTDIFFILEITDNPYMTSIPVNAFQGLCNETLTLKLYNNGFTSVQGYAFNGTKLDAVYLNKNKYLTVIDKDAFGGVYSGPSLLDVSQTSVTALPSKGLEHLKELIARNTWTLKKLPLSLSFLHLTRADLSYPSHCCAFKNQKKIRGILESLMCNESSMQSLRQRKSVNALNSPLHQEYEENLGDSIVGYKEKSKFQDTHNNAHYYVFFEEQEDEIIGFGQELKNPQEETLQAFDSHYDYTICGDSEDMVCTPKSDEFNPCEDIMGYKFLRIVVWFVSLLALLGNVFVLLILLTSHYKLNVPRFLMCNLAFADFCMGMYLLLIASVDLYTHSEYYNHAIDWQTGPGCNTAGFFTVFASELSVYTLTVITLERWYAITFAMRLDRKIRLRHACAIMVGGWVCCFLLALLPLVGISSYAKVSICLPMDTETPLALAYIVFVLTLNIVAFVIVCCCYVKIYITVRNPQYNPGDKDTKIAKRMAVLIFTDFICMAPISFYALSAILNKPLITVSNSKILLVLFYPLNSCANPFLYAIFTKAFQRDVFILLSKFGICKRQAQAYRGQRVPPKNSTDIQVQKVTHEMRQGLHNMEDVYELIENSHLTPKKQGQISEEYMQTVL
Chain of Progesterone receptor (Homo sapiens) (P06401 whole entry, looked up): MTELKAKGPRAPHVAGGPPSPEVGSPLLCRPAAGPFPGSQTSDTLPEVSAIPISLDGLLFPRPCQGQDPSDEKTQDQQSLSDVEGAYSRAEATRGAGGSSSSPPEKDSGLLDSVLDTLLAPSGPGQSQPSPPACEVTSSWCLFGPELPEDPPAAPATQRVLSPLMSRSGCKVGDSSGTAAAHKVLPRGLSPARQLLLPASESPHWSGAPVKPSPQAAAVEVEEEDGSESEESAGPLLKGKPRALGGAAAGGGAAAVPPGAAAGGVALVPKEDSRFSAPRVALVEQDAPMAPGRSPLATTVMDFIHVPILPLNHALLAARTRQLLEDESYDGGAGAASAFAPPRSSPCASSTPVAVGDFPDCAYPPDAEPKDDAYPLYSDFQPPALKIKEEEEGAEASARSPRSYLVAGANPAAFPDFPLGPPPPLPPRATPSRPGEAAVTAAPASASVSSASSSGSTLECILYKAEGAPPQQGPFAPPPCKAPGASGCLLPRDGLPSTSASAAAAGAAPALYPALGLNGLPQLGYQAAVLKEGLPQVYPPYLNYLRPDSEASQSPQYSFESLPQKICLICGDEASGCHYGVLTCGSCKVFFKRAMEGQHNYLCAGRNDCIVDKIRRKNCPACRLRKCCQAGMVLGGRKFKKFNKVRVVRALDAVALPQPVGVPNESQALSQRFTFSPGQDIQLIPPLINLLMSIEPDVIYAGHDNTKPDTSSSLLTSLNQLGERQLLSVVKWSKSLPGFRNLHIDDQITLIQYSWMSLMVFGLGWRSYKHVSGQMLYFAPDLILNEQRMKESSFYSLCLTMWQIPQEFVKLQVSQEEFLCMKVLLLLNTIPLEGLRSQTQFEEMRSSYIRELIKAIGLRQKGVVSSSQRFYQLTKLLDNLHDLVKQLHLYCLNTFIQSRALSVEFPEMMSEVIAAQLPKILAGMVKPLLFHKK
Chain of Thyrotropin-releasing hormone receptor (Homo sapiens) (P34981 whole entry, looked up): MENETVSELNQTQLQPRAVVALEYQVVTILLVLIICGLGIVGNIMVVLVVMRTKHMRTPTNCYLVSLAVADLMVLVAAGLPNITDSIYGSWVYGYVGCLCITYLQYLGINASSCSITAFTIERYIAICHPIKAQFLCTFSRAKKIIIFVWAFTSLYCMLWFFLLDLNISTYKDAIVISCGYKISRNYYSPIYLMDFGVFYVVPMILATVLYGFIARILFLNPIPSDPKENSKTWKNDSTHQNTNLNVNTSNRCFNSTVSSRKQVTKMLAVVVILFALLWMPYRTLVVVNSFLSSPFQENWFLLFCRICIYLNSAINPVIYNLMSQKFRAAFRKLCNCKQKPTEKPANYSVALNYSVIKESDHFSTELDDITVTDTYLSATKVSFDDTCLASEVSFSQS
Chain of Nuclear receptor subfamily 1 group I member 2 (Rattus norvegicus) (Q9R1A7 whole entry, looked up): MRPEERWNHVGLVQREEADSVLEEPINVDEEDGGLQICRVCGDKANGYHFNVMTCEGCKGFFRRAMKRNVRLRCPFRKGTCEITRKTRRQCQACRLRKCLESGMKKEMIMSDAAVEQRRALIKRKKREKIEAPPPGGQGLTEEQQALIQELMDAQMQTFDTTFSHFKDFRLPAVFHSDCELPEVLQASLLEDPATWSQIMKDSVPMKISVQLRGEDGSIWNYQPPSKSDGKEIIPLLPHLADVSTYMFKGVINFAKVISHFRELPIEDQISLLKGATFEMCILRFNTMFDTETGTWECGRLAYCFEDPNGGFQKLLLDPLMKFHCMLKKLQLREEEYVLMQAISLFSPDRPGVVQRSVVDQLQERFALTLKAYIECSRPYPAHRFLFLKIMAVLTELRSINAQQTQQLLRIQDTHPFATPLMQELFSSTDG

CCCCCCCCCCCCCC
inactive: outcome [1] | Potency [2] | Potency [3] | Potency [4] | Potency [5] | Potency [6] | outcome [7] | outcome [8] | outcome [9] | outcome [10] | outcome [11] | Potency [12] | Potency [13] | Potency [14] | outcome [15] | Potency [16]

Cc1cc(NC(=O)C2=C(O)c3ccccc3S(=O)(=O)N2C)no1
inactive: outcome [1] | Potency [2] | Potency [3] | Potency [4] | Potency [5] | Potency [6] | outcome [7] | outcome [8] | outcome [9] | outcome [10] | outcome [11] | Potency [12] | Potency [13] | Potency [14] | outcome [15] | Potency [17]

CC(C)(C)NC(N)=O
inactive: outcome [1] | Potency [2] | Potency [3] | Potency [4] | Potency [5] | Potency [6] | outcome [7] | outcome [8] | outcome [9] | outcome [10] | outcome [11] | Potency [12] | Potency [13] | Potency [14] | outcome [15] | Potency [16]

CC(=O)c1sc(C)nc1C
inactive: outcome [1] | Potency [2] | Potency [3] | Potency [4] | Potency [5] | Potency [6] | outcome [7] | outcome [8] | outcome [9] | outcome [10] | outcome [11] | Potency [12] | Potency [13] | Potency [14] | outcome [15] | Potency [16]

COc1ccc(OC)c(Cl)c1
inactive: outcome [1] | Potency [2] | Potency [3] | Potency [4] | Potency [5] | Potency [6] | outcome [7] | outcome [8] | outcome [9] | outcome [10] | outcome [11] | Potency [12] | Potency [13] | Potency [14] | outcome [15]

O=C(O)CCSSCCC(=O)O
inactive: outcome [1] | Potency [2] | Potency [3] | Potency [4] | Potency [5] | Potency [6] | outcome [7] | outcome [8] | outcome [9] | outcome [10] | outcome [11] | Potency [12] | Potency [13] | Potency [14] | outcome [15] | Potency [17] | Potency [16]

CCNC(=O)C1CC(C)CCC1C(C)C (stereo not given)
inactive: outcome [1] | Potency [2] | Potency [3] | Potency [4] | Potency [5] | Potency [6] | outcome [7] | outcome [8] | outcome [9] | outcome [10] | outcome [11] | Potency [12] | Potency [13] | Potency [14] | outcome [15] | Potency [17]

CCCCCCN
inactive: outcome [1] | Potency [2] | Potency [3] | Potency [4] | Potency [5] | Potency [6] | outcome [7] | outcome [8] | outcome [9] | outcome [10] | outcome [11] | Potency [12] | Potency [13] | Potency [14] | outcome [15] | Potency [17]

COc1cc2c(cc1OC)C(=O)CC2
inactive: outcome [1] | Potency [2] | Potency [3] | Potency [4] | Potency [5] | Potency [6] | outcome [7] | outcome [8] | outcome [9] | outcome [10] | outcome [11] | Potency [12] | Potency [13] | Potency [14] | outcome [15] | Potency [17] | Potency [16]

CC(C)=CCOC(=O)c1ccccc1
inactive: outcome [1] | Potency [2] | Potency [3] | Potency [4] | Potency [5] | Potency [6] | outcome [7] | outcome [8] | outcome [9] | outcome [10] | outcome [11] | Potency [12] | Potency [13] | Potency [14] | outcome [15]

COc1ccc(Br)c(C)c1
inactive: outcome [1] | Potency [2] | Potency [3] | Potency [4] | Potency [5] | Potency [6] | outcome [7] | outcome [8] | outcome [9] | outcome [10] | outcome [11] | Potency [12] | Potency [13] | Potency [14] | outcome [15] | Potency [17] | Potency [16]

O=C(O)Cc1ccc(Cl)cc1Cl
inactive: outcome [1] | Potency [2] | Potency [3] | Potency [4] | Potency [5] | Potency [6] | outcome [7] | outcome [8] | outcome [9] | outcome [10] | outcome [11] | Potency [12] | Potency [13] | Potency [14] | outcome [15] | Potency [17]

Nc1nnc(-c2cccc(Cl)c2Cl)c(N)n1
inactive: outcome [1] | Potency [2] | Potency [3] | Potency [4] | Potency [5] | Potency [6] | outcome [7] | outcome [8] | outcome [9] | outcome [10] | outcome [11] | Potency [12] | Potency [13] | Potency [14] | outcome [15] | Potency [17]

Cc1c(I)c(=O)n(-c2ccccc2)n1C
inactive: outcome [1] | Potency [2] | Potency [3] | Potency [4] | Potency [5] | Potency [6] | outcome [7] | outcome [8] | outcome [9] | outcome [10] | outcome [11] | Potency [12] | Potency [13] | Potency [14] | outcome [15] | Potency [17] | Potency [16] | max activation [18] -0.919% | Potency [19]

CCCCOC(=O)c1ccccc1
inactive: outcome [1] | Potency [2] | Potency [3] | Potency [4] | Potency [5] | Potency [6] | outcome [7] | outcome [8] | outcome [9] | outcome [10] | outcome [11] | Potency [12] | Potency [13] | Potency [14] | outcome [15] | Potency [17] | Potency [16]
